From PubChem BioAssay
HSV augment: increases HSV replication in cells | HSV replication augmentation in cells, fold increase | maximum fold increase | 220,000 tested, 0.005% active | AID 1956; in the data active = maximum fold increase above about 1.5; inconclusive = no clear call, values can overlap the other calls; tested in PC3 cells
ROMK primary: human ROMK K+ channel modulation, primary screen. B-score at 10 µM. P48048. AID 1918. 130,000 tested, 2% active. Tet-inducible ROMK, thallium flux fluorescence; actives lie on both sides;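 active = signal ratio slope over the read window, or its plate-corrected B-score, at least 3 SD from the plate mean, either direction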;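 note: B-score of the F/F0 ratio slope over 7 to 12 s after thallium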
Arbovirus inh: antivirals against arbovirus infection; arbovirus infection cell-based antiviral screen; 200,000 tested, 0.37% active; inhibition, % at 10 µM; AID 1251; in the data active = inhibition above about 30%
Measles CPE: protection of cells from measles virus; protection (pct of control), % at 4 µM; Measles virus-infected cells, CPE protection, absorbance; 140,000 tested, 1.5% active; in the data active = protection mostly above about 24%, no sharp cut-off; inactive = mostly below about 26%
KCC2 mod: KCC2 (human) Cl- transport modulation. Q9H2X9. KCC2 cells, thallium flux FluoZin-2 fluorescence. B-score of Tl+ flux slope (higher = more flux/activation; lower = inhibition) at 10 µM. 190,000 tested, 2.2% active;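 active = thallium flux slope and its plate-corrected score both differing from the plate sample mean at a set confidence after two filtering rounds, in either direction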;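 note: slope of fluorescence scaled to starting intensity during 10 to 20 s after thallium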
Target sequence (Q9H2X9 whole entry, looked up): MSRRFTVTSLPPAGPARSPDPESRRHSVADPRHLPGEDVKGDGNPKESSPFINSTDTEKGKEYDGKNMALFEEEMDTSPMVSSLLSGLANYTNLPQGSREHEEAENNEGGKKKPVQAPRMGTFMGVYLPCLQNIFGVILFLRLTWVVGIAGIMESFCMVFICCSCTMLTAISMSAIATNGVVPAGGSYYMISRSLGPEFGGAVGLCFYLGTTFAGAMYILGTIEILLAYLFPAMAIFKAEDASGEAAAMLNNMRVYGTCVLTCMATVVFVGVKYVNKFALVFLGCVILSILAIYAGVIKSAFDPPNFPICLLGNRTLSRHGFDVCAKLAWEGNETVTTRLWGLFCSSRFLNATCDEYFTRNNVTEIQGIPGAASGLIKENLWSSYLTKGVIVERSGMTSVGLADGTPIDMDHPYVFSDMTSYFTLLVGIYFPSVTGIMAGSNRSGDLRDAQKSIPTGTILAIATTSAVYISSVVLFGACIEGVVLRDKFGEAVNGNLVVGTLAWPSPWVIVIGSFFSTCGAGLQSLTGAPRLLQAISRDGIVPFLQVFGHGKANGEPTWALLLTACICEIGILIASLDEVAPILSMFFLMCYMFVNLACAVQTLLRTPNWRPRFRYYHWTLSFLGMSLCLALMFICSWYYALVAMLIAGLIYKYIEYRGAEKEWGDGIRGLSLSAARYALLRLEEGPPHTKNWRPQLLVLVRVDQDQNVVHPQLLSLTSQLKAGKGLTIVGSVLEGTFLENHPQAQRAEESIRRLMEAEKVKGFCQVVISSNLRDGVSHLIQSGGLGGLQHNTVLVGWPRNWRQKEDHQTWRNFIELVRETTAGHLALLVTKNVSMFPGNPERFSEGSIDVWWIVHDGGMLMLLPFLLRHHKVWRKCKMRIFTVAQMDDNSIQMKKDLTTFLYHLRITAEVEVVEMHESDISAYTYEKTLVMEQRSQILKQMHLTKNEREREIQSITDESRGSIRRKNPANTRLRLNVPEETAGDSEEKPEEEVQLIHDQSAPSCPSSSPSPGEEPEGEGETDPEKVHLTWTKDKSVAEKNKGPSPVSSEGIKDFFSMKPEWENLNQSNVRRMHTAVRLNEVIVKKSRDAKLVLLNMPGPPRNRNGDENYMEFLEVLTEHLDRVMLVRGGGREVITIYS
KCC2 sec1: KCC2 (human) modulation, secondary assay | HEK293-KCC2, thallium flux, FluoZin2 fluorescence; active compounds read high | AID 1713 | shares compounds with KCC2 mod | 3,700 tested, 15% active | normalised thallium flux (F/F0 slope) at 10 µM;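 active = thallium flux slope above the same plate's solvent-only control mean plus 3 SD; inconclusive = the two replicate wells disagree; inactive = no significant difference from solvent-only control wells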
KCC2 bumet counter: thallium flux despite bumetanide block in KCC2 cells, secondary assay 3; shares compounds with KCC2 mod; HEK293-KCC2 + bumetanide/ouabain, thallium flux FluoZin2; active compounds read high; normalized thallium flux at 10 µM; 3,700 tested, 49% active;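 active = thallium entry rate above the same plate's blocked-transporter control wells by more than 3 SD; inconclusive = the two repeat wells disagree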;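 note: raw slope of fluorescence over initial fluorescence between 10 and 20 s after thallium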
KCC2 secondary2: KCC2 (human) modulation, second secondary assay. normalized thallium flux at 10 µM. 3,700 tested, 23% active. AID 1715. HEK293-KCC2, thallium flux FluoZin2 fluorescence; actives lie on both sides; F/F0 rise rate, 10–20 s post-thallium. shares compounds with KCC2 mod;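 active = thallium flux slope more than 3 SD above or below the plate's solvent-only control mean, mostly below; inconclusive = the two repeat wells disagreed; inactive = no significant shift from solvent-only controls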
HEK counter1: parental HEK flux effect, counter-screen. 3,700 tested, 46% active. shares compounds with KCC2 mod. thallium flux rate (normalised fluorescence) at 10 µM. HEK293 parental cells, thallium flux FluoZin2, ouabain; baseline-ratio fluorescence slope, 10–20 s after thallium;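 active = thallium flux rate significantly above the same plate's solvent-only control wells, beyond their mean plus 3 SD; inconclusive = the two replicate wells gave conflicting results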
KCC2 ouabain: confirmation of human KCC2 modulators with ouabain | shares compounds with KCC2 mod | HEK293-KCC2, thallium flux FluoZin2 fluorescence; bidirectional: low = inhibitor, high = activator | raw Tl+ flux slope (below DMSO = inhibition, above = activation) at 10 µM | 3,700 tested, 48% active | AID 1717;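 active = thallium flux slope beyond 3 SD from same-plate DMSO control mean in most replicates, usually higher, sometimes lower; inconclusive = repeat tests gave conflicting results; inactive = no significant difference from controls in most replicates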;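 note: slope of initial-normalized fluorescence between seconds 10 and 20 after thallium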
HEK counter2: counter-screen for KCC2 modulators: effect in parental HEK293 cells. shares compounds with KCC2 mod. thallium flux FluoZin-2 fluorescence slope. thallium flux slope at 10 µM. 3,700 tested, 33% active;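 active = thallium flux slope above the same plate's solvent-control mean plus 3 SD in both duplicate wells; inconclusive = duplicate wells that disagreed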;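 note: run without ouabain in cells lacking the KCC2 cotransporter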
Each line names hits and unclear results; the compound was inactive in the other large screens (follow-up assays come after a bar, where shown). In the library only some 4% were active in any assay of this set; here they are far more common.

S=c1nc(C2CCCCC2)n(-c2ccccc2)[nH]1	KCC2 mod 126 (no result: ROMK primary, Measles CPE) | KCC2 sec1 0.0546 | KCC2 bumet counter 0.139 | KCC2 secondary2 0.0479 | HEK counter1 0.0782 | KCC2 ouabain 0.112 | HEK counter2 0.0308
COCCNC(=O)CN(C(=O)Cn1nnc2ccccc21)c1cccc(C)c1C	none (no result: Measles CPE)
CC(=O)N1CCc2cc(S(=O)(=O)NCCN3CCC(C)CC3)ccc21	Measles CPE 38 (no result: KCC2 mod)
C=CCNC(=O)c1onc(CSc2ccc(F)c(F)c2)c1C(=O)NCC=C	none (no result: ROMK primary, Arbovirus inh, Measles CPE, KCC2 mod)
S=c1[nH]nc(CCSCc2ccccc2)n1-c1ccccc1	none (no result: ROMK primary, Measles CPE)
COc1ccc(/C=C/C(=O)NC(C)CCc2ccccc2)cc1OC (centres undefined)	none (no result: ROMK primary, Measles CPE, KCC2 mod)
COc1ccccc1N(C)S(=O)(=O)c1ccc(C(=O)OCC(=O)NCc2cccs2)cc1	none (no result: ROMK primary, Arbovirus inh, Measles CPE)
C[C@@H]1CC[C@H]2C(=O)N3[C@@H](CC[C@@H](C)[C@@H]3c3ccc(Br)cc3)C(=O)N2[C@H]1c1ccc(Br)cc1	KCC2 mod 5.3 | KCC2 sec1 inactive | KCC2 bumet counter inactive | KCC2 secondary2 inactive | HEK counter1 inactive | KCC2 ouabain inactive | HEK counter2 inactive
CN(CCN1CCOCC1)Cc1nc(-c2ccccc2)no1	none (no result: Measles CPE)
CCCCOC(=O)Nc1nnc(COc2ccccc2)s1	none
Cc1nc(CC(=O)Nc2nc(-c3ccccc3)cs2)cs1	KCC2 mod -3.4 (no result: ROMK primary) | KCC2 sec1 inactive | KCC2 bumet counter inactive | KCC2 secondary2 inconclusive | HEK counter1 inactive | KCC2 ouabain 0.017 | HEK counter2 inactive
COC(=O)c1ccc(NC(=O)CC2C(=O)N(c3ccc(C)cc3)C(=O)N2CC(C)C)cc1 (centres undefined)	none (no result: KCC2 mod)
COC(=O)CN1C(=O)COc2ccc(Cl)cc21	none
O=C(Nc1ccc(Cc2ccncc2)cc1)c1ccc(S(=O)(=O)N2CCCC2)cc1	none (no result: Measles CPE)
CCOc1ccc(C2C=C(c3ccc(F)cc3)Nc3ncnn32)cc1 (centres undefined)	HSV augment inconclusive
CCOC(=O)COc1cc(-n2c(=S)[nH]c3ccccc3c2=O)c(Cl)cc1Cl	KCC2 mod 4.3 (no result: Measles CPE) | KCC2 sec1 inactive | KCC2 bumet counter 0.022 | KCC2 secondary2 inactive | HEK counter1 0.013 | KCC2 ouabain inconclusive | HEK counter2 0.016
O=C(O)c1ccc(/C=N/NC(=O)c2cc(-c3ccc4c5c(cccc35)CC4)n[nH]2)cc1	none (no result: ROMK primary, Measles CPE)
O=C(O)CC/C(=C\c1cccc(NC(=O)c2ccccc2Cl)c1)c1nc2ccccc2s1	KCC2 mod -2.3 (no result: Measles CPE) | KCC2 sec1 inactive | KCC2 bumet counter inactive | KCC2 secondary2 inconclusive | HEK counter1 inactive | KCC2 ouabain inconclusive | HEK counter2 inactive
O=C(CSc1nnc(-c2ccccc2)o1)N1CCc2ccccc2C1	KCC2 mod -3.4 | KCC2 sec1 inactive | KCC2 bumet counter inactive | KCC2 secondary2 0.025 | HEK counter1 inconclusive | KCC2 ouabain 0.013 | HEK counter2 inactive
Cc1ccc(-c2nn(-c3ccccc3)cc2/C=N/n2c(-c3cccs3)n[nH]c2=S)cc1	KCC2 mod 4.6 (no result: Arbovirus inh, Measles CPE) | KCC2 sec1 inactive | KCC2 bumet counter 0.0094 | KCC2 secondary2 inactive | HEK counter1 0.018 | KCC2 ouabain inactive | HEK counter2 inactive
CCOC(=O)c1ccc(NC(=O)CC2C(=O)N(c3ccc(F)cc3)C(=O)N2CCC(C)C)cc1 (centres undefined)	KCC2 mod -3.5 | KCC2 sec1 inactive | KCC2 bumet counter inactive | KCC2 secondary2 inactive | HEK counter1 inactive | KCC2 ouabain inactive | HEK counter2 inactive
Cc1c(C(=O)NCCSCc2ccc(F)cc2)cnn1-c1ccc(Cl)cc1	KCC2 mod -3.8 (no result: ROMK primary, Arbovirus inh, Measles CPE) | KCC2 sec1 inactive | KCC2 bumet counter inactive | KCC2 secondary2 inconclusive | HEK counter1 inactive | KCC2 ouabain 0.017 | HEK counter2 inactive
Cc1ccnc(NC(=O)Nc2ccc3c(c2)OCO3)c1	none (no result: Measles CPE)
O=C(COc1ccccc1/C=C1\SC(=O)NC1=O)Nc1ccc(F)cc1	KCC2 mod -3.14 (no result: Measles CPE) | KCC2 sec1 inactive | KCC2 bumet counter inactive | KCC2 secondary2 inactive | HEK counter1 inactive | KCC2 ouabain 0.0134 | HEK counter2 inactive
CCCCOc1cccc(C(=O)NC(=S)Nc2cccnc2)c1	KCC2 mod 6 (no result: HSV augment) | KCC2 sec1 0.013 | KCC2 bumet counter 0.087 | KCC2 secondary2 inactive | HEK counter1 0.029 | KCC2 ouabain 0.052 | HEK counter2 0.013
CN1C(=O)S/C(=C\c2ccccc2OCc2ccc(C(=O)O)cc2)C1=O	none (no result: Measles CPE)
Cc1cccnc1CN1CCN(Cc2nc(Cc3cccc(F)c3)no2)CC1	none (no result: Measles CPE)
Cc1ccc(NC(=O)NC(=O)CN2C(=O)NC3(CCCCCCC3)C2=O)c(C)c1	KCC2 mod -5.5 (no result: ROMK primary) | KCC2 sec1 inactive | KCC2 bumet counter inactive | KCC2 secondary2 inactive | HEK counter1 inactive | KCC2 ouabain inactive | HEK counter2 inactive
CCc1cccc(CC)c1NC(=S)NCCc1c(C)[nH]c2ccccc12	KCC2 mod -3.75 (no result: HSV augment) | KCC2 sec1 inactive | KCC2 bumet counter inconclusive | KCC2 secondary2 inactive | HEK counter1 inconclusive | KCC2 ouabain inactive | HEK counter2 inactive
CCN1C(=O)C(=O)N(CC(=O)Nc2ccccc2Oc2ccccc2)C1=O	none (no result: HSV augment, Measles CPE)
CCOc1ccc2nc(N3C(=O)CNC3=S)sc2c1	KCC2 mod 10 (no result: Arbovirus inh, Measles CPE) | KCC2 sec1 0.014 | KCC2 bumet counter 0.031 | KCC2 secondary2 inactive | HEK counter1 0.014 | KCC2 ouabain 0.026 | HEK counter2 0.012
CCOc1ccc(-c2nc(-c3cccs3)c(CC(=O)O)s2)cc1OC	KCC2 mod -3.1 (no result: Measles CPE) | KCC2 sec1 inactive | KCC2 bumet counter 0.0058 | KCC2 secondary2 inactive | HEK counter1 inactive | KCC2 ouabain inactive | HEK counter2 inactive
COCCOC(=O)/C(C#N)=C/c1cn(Cc2ccccc2)nc1-c1cccnc1	none (no result: Measles CPE)
CC1=CC(C)(C)n2c(O)c(N=NC(N)=S)c3c(C)ccc1c32	KCC2 mod 3.8 (no result: ROMK primary) | KCC2 sec1 inactive | KCC2 bumet counter 0.012 | KCC2 secondary2 inactive | HEK counter1 0.016 | KCC2 ouabain inactive | HEK counter2 inconclusive
COCCNc1oc(-c2ccc(F)cc2)nc1C#N	none
COc1ccc(CC2(CO)CCN(CC3=Cc4cc(Cl)ccc4OC3)CC2)cc1	none (no result: ROMK primary, Measles CPE)
COc1cccc(CN(C(=O)Cn2nnc(-c3ccccc3F)n2)C(C(=O)NC(C)(C)C)c2ccncc2)c1 (centres undefined)	none (no result: Measles CPE, KCC2 mod)
CS(=O)(=O)N(CC(=O)N1CCCC1)c1ccc2c(c1)OCCO2	none (no result: KCC2 mod) | KCC2 sec1 inactive | KCC2 bumet counter inactive | KCC2 secondary2 inactive | HEK counter1 inactive | KCC2 ouabain inactive | HEK counter2 inactive
